Inconclusive results are not listed. Calls of active or inactive are those of the source. Calls come from the whole dose curve; as a rule, active = well fitted curve in the direction sought with a large enough effect; inconclusive = small, poorly fitted or top-dose-only effect, or another doubt; inactive = no such curve, though single readings can be large; an effect the other way counts as inactive or inconclusive.
Assays:
[1] = qHTS to identify inhibitors of the type 1 interferon - major histocompatibility complex class I in skeletal muscle: primary screen against the NCATS LOPAC collection (AID 1347405);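 note: lytic HiBiT luminescence reporting HLA-B protein level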
Summary of the method: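 CRISPR-engineered immortalized human myoblasts (C25cl48) with HiBiT fused to endogenous HLA-B*08:01, stimulated with 4 ng/ml IFN-beta. LOPAC compounds tested as a 7-point 1:4.3 titration (top 46 uM final), 24 h at 37 C; lytic HiBiT luminescence read.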

[2] = qHTS to identify inhibitors of the type 1 interferon - major histocompatibility complex class I in skeletal muscle: primary screen against the NCATS Pharmaceutical Collection (AID 1347407);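 note: luminescence of HiBiT knocked into endogenous HLA-B as interferon-induced MHC class I level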
Summary of the method: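 Compounds […] were added to CRISPR-engineered HLA-B-HiBiT C25cl48 human myoblasts with 4.0 ng/ml IFN-beta. After 24 hrs at 37 C, cells were lysed and HiBiT luminescence measured.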

[3] = qHTS for inhibitors of adenylyl cyclases using a fission yeast platform: a pilot screen against the NCATS LOPAC library (AID 1347410)
Summary of the method: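 GFP from fbp1-GFP reporter, read by Acumen laser cytometry, indicates AC inhibition in fission yeast expressing AC9, GNAS and PDE4D2. Cells grown 18 h in the dark at 30C with compounds, final up to 57 uM.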

[4] = biological target: Protein phosphatase 1D (Homo sapiens) (UniProt O15297); assay: RapidFire Mass Spectrometry qHTS Assay for Modulators of WT P53-Induced Phosphatase 1 (WIP1) (AID 1347424);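 note: amount of dephosphorylated VEPPL-S-QETFS peptide product formed by WIP1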; note: potency is the fitted concentration of half-maximal effect
Chain of Protein phosphatase 1D (Homo sapiens) (O15297 whole entry, looked up): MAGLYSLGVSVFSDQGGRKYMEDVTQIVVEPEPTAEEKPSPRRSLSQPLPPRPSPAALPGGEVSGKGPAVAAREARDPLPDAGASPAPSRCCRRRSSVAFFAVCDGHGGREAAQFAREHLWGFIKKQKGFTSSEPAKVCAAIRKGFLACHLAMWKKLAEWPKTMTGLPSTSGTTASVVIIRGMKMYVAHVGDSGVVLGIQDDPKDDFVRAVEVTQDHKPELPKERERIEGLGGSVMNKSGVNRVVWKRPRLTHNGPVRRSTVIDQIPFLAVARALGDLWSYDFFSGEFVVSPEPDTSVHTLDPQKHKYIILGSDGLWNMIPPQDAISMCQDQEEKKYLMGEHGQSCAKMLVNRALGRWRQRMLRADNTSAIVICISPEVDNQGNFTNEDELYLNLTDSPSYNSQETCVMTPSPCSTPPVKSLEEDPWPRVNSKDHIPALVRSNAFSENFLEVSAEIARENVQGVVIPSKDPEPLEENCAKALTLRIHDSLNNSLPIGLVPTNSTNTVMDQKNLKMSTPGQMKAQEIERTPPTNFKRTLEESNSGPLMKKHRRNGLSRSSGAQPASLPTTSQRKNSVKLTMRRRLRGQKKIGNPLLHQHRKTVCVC
Summary of the method: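 WIP1 (10 nM final) was preincubated 1 h at room temperature with compounds in Tris-HCl pH 7.5, 30 mM MgCl2, TCEP, EGTA, BSA; 2 uM VEPPL-pS-QETFS phosphopeptide was added for 5 min, quenched with formic acid, and dephosphorylated product quantified by RapidFire MS.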

[5] = biological target: Protein phosphatase 1D (Homo sapiens) (UniProt O15297); assay: Rhodamine-PBP qHTS Assay for Modulators of WT P53-Induced Phosphatase 1 (WIP1) (AID 1347425)
Summary of the method: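 WIP1 (5 nM final) was preincubated with compound for 1 hour at room temperature. It then dephosphorylated 10 uM VEPPL-pS-QETFS peptide in Tris-HCl pH 7.5 with 30 mM MgCl2. Released Pi was detected by 10 uM Rh-PBP fluorescence (ex 525/em 598 nm) read at 1-min intervals for 11 min, as delta f1 - f0.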

[6] = Validation qHTS assay for inhibitors of Activation Induced Cytidine Deaminase (AID): UDG Counterscreen signal (AID 1347427)
Summary of the method: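 Counterscreen read of UDG activity (2 U/mL, 4/3x) in the FRET deamination format with AID (1 uM, 4/3x), DJC20/DJC23 substrates (250 nM, 4x), 4 h at room temperature. NaOH stop, fluorescence at 560 ex/665 em.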

[7] = biological target: Single-stranded DNA cytosine deaminase (Homo sapiens) (UniProt Q9GZX7); assay: Validation qHTS assay for inhibitors of Activation Induced Cytidine Deaminase (AID): AID signal (AID 1347429)
Chain of Single-stranded DNA cytosine deaminase (Homo sapiens) (Q9GZX7 whole entry, looked up): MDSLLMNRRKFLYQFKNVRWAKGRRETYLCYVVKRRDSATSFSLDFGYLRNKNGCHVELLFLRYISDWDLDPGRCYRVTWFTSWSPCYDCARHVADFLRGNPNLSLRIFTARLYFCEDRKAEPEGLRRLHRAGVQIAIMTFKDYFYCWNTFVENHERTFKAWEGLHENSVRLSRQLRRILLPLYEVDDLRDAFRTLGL
Summary of the method: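 FRET deamination assay: 1 uM AID (4/3x stock) with UDG, compound up to 114 uM, then 250 nM DJC20/DJC23 substrate (4x stock) for 4 hr at room temperature. NaOH added, 30 min; fluorescence read 540/590 nm.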

[8] = Primary qHTS for inhibitors of La Crosse Virus (LACV) - induced cell death in SH-SY5Y cells (AID 1508616);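 note: top concentration of the series differs between compounds; higher means more rescue of cells from virus-induced death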
Summary of the method: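 SH-SY5Y cells (6000/well) plated 24 h, then given compounds by pin transfer and LACV at 0.01 MOI for 6 days at 37C. Viability measured by ATPLite luminescence, normalized to infected DMSO and uninfected DMSO.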

Measured: Potency

NC(N)=NC(=O)Cc1c(Cl)cccc1Cl
inactive: [1] | [2] | [3] | [4] | [5] | [6] | [7] | [8]

O=C(O)CCCCCCCC(=O)O
inactive: [1] | [2] | [3] | [4] | [5] | [6] | [7] | [8]

CN1C(=O)CC[C@H]1c1cccnc1
inactive: [1] | [2] | [3] | [4] | [6] | [7] | [8]

CO[C@@]1(NC(=O)CSCC#N)C(=O)N2C(C(=O)O)=C(CSc3nnnn3C)CS[C@@H]21
inactive: [1] | [2] | [3] | [4] | [5] | [6] | [7] | [8]

Cc1ccc(S(=O)(=O)NC(=O)NN2CCCCCC2)cc1
inactive: [1] | [2] | [3] | [4] | [6] | [7] | [8]

CCC(=O)c1ccc2c(c1)N(CCCN(C)C)c1ccccc1S2
inactive: [1] | [2] | [3] | [4] | [5] | [6] | [7] | [8]

CC(=O)[C@@]1(O)CC[C@H]2[C@@H]3CCC4=CC(=O)CC[C@]4(C)[C@H]3CC[C@@]21C
inactive: [1] | [2] | [3] | [4] | [5] | [6] | [7] | [8]

CCn1nc(C(=O)O)c(=O)c2cc3c(cc21)OCO3
inactive: [1] | [2] | [3] | [4] | [5] | [6] | [7] | [8]

CN=C(NC#N)NCCSCc1nc[nH]c1C
inactive: [1] | [2] | [3] | [4] | [5] | [6] | [7] | [8]

CN(C)CC/C=C1\c2ccccc2COc2ccccc21
inactive: [1] | [2] | [3] | [4] | [5] | [6] | [7] | [8]

CC(C)[N+](C)(CCOC(=O)C1c2ccccc2Oc2ccccc21)C(C)C
inactive: [1] | [2] | [3] | [4] | [5] | [6] | [7] | [8]

COc1cc(Cc2cnc(N)nc2N)cc(OC)c1OC
inactive: [1] | [2] | [3] | [4] | [5] | [6] | [7] | [8]

c1ccc2c(c1)CCCC2C1=NCCN1 (stereo unspecified)
inactive: [1] | [2] | [3] | [5] | [6] | [7] | [8]

CN1C[C@H](C(=O)N[C@]2(C)O[C@@]3(O)[C@@H]4CCCN4C(=O)[C@H](Cc4ccccc4)N3C2=O)C[C@@H]2c3cccc4[nH]cc(c34)C[C@H]21
inactive: [1] | [2] | [3] | [4] | [6] | [7] | [8]

OC(CCN1CCCCC1)(c1ccccc1)C1CCCCC1 (stereo unspecified)
inactive: [1] | [2] | [3] | [5] | [6] | [7] | [8]

N[C@@H](COP(=O)(O)O)C(=O)O
inactive: [1] | [2] | [3] | [4] | [6] | [7] | [8]

CCCCCCCC/C=C\CCCCCCCC(=O)NCc1ccc(O)c(OC)c1
inactive: [1] | [2] | [3] | [5] | [6] | [7] | [8]

CCCOc1ccccc1-c1nc2n[nH]nc2c(=O)[nH]1
inactive: [1] | [2] | [3] | [5] | [6] | [7] | [8]

NS(=O)(=O)c1cc2c(cc1Cl)NC(C1CC3C=CC1C3)NS2(=O)=O (stereo unspecified)
inactive: [1] | [2] | [3] | [5] | [6] | [7] | [8]

O=C(CCCN1CCC(O)(c2cccc(C(F)(F)F)c2)CC1)c1ccc(F)cc1
inactive: [1] | [2] | [3] | [4] | [6] | [7] | [8]

COCCc1ccc(OCC(O)CNC(C)C)cc1 (stereo unspecified)
inactive: [1] | [2] | [3] | [5] | [6] | [7] | [8]

Cc1ccc(Cl)c(Nc2ccccc2C(=O)O)c1Cl
inactive: [1] | [2] | [3] | [6] | [7] | [8]
active: [4] 17.8 µM

CN(C)CC[C@@H](c1ccc(Br)cc1)c1ccccn1
inactive: [1] | [2] | [3] | [5] | [6] | [7] | [8]

O=c1[nH]c(=O)n([C@H]2C[C@H](O)[C@@H](CO)O2)cc1Br
inactive: [1] | [2] | [3] | [6] | [7] | [8]

NC1=NCC2c3ccccc3Cc3ccccc3N12 (stereo unspecified)
inactive: [1] | [2] | [3] | [4] | [6] | [7] | [8]

CC(=O)OC(C)C[N+](C)(C)C (stereo unspecified)
inactive: [1] | [2] | [3] | [5] | [6] | [7] | [8]

From PubChem BioAssay (NCATS)
